# Out of some 65,000 compounds screened, about 2,100 (3.2%) showed an effect of 50% or more. The median lay at about -52%. The entries come from a sample that favours strong results as a whole.
# System: Plasmodium falciparum
# Assay: Screen against P. falciparum Asexual Blood Stage (ABS), at 5uM
# Format: functional, Dd2
# Conditions: tested at 5 uM
row,SMILES,INHIBITION
1,c1ccc(CN2CCO[C@H]3[C@H](OCCN4CCCC4)CC[C@@H]32)nc1,30%
2,COCCN1C[C@@H]2[C@@H](OC)CCN(S(=O)(=O)c3cccnc3)[C@@H]2C1,-22.8%
3,O=S1(=O)C[C@@H]2[C@H](C1)N(Cc1ncc[nH]1)CCN2Cc1cccnc1,-89.75%
4,CCOC(=O)[C@@H]1[C@@H](c2ccccc2)CN2CCN(C(=O)C3CC3)C[C@H]12,-91.7%
5,Cc1cc(CN2CC[C@@H]3O[C@@H](c4nnc(C)o4)C[C@H]3C2)no1,-68.8%
6,Cc1cccc(CN2CCC(Cc3ccccc3F)CC2)n1,94%
7,Cc1ccc(N2CCO[C@H]3CN(CC4CC4)C[C@H]32)nn1,-15.6%
8,c1cncc(OC[C@@]23CCC[C@@H]2CN(CC2CCOCC2)C3)c1,39%
9,Cc1cccnc1CN1CC[C@H](Oc2cccc(F)c2)[C@@](C)(O)C1,75%
10,Cc1cnccc1CN1CC[C@H](Oc2cccc(F)c2)[C@@](C)(O)C1,80.2%
11,CC(C)=CCN1CCC2(CC1)CC(=O)N(Cc1cc(F)cc(F)c1)C2,75%
12,COC(=O)N1C[C@@H]2CC[C@H]1CN(Cc1ccncc1)C2,-81.6%
13,CCN1CCN(Cc2csc(C(C)C)n2)CC1,-17.1%
14,Cc1cccc(CC(=O)N2CCCC(N(C)CCCN(C)C)C2)c1 (stereo not given),-40.55%
15,CCN1CCN(c2ccc(F)cc2C(C)NCc2ccccn2)CC1 (stereo not given),85.6%
16,Cc1noc(C)c1CN1C[C@@H]2C[C@@H](C)O[C@@H]2C1,-75.1%
17,Cc1cnc(N2CCOC3(CCCN(CC(=O)N(C)C)C3)C2)nc1 (stereo not given),-6.47%
18,CCn1cc(CN2CCCC(COc3ccccc3F)C2)cn1 (stereo not given),72.7%
19,Clc1cc(CN2CCCN3CCCC3C2)c2ncccc2c1 (stereo not given),89.5%
20,Cc1ccc(CNCc2cccc3cccnc23)c(OC2CCOC2)c1 (stereo not given),85.4%
21,O=C1Nc2ccccc2CC12CCCN2Cc1ccccn1 (stereo not given),-60.5%
22,CCCc1nc(C(=O)N[C@H]2COC[C@@H]2N2CCN(C)CC2)cs1,-49.3%
23,CCN1CCC2(CCC1=O)CN(c1ccnc(SC)n1)CCN2C (stereo not given),-44.5%
24,CCN1CCN(c2cncc(Cl)n2)CC1,-13.6%
25,CC(c1ccccc1F)N1CCN(C(=O)Cc2ccncc2)CC1 (stereo not given),-41.8%

row,SMILES,INHIBITION
1,Cc1csc([C@H]2C[C@H]3CN(Cc4cc(C)on4)CC[C@@H]3O2)n1,-109%
2,COc1cccc(CNCc2ccc(F)cc2Cl)c1O,79.5%
3,COCCN1CCO[C@H]2CN(C(=O)c3ccncc3F)C[C@H]21,-230%
4,CC(Nc1ncnc2c1CCNC2)c1ccc2c(c1)CCCC2 (stereo not given),71.2%
5,CNc1cc(C2CCCNC2)nc(C)n1 (stereo not given),-80.8%
6,CCCC1CCCN(Cc2csc(-c3ncccn3)n2)CC1 (stereo not given),74.9%
7,NC(=O)CN1CCCCC1c1ccc(-n2ccnc2)nc1 (stereo not given),-59.6%
8,Cc1ccc(N2CC[C@@H]3CN(Cc4c[nH]cn4)C[C@@H]3C2)nn1,-66.7%
9,CCCN(CCN(C)C)C(=O)Cc1cn2ccsc2n1,-76.3%
10,c1cncc(OC[C@]23COC[C@H]2CN(Cc2ccsc2)C3)c1,20.3%
11,c1ccc(CN2C[C@@H]3COC[C@]3(COCC3CCOCC3)C2)nc1,-61.3%
12,Cc1nc2c(c(NCc3nc4ccccc4s3)n1)CCNCC2,71.3%
13,CC(=O)N1CC[C@H]2N(C)CC[C@@]2(C(=O)Nc2cccnc2)CC1,-36%
14,CN(CCOCC1CC1)C(=O)Nc1ccc(C#N)c(Cl)c1,-115%
15,COc1ccc(-c2n[nH]cc2C2SCC(=O)Nc3[nH]ncc32)cc1 (stereo not given),-21.3%
16,O=C(c1ccc(F)c(F)c1)N1C[C@H]2CNC[C@H]2C1,-51.2%
17,Cc1cccc(CN2CC[C@H]3C[C@@H](C)O[C@@H]3C2)n1,-46.7%
18,Cc1cnc(N2CCCC3(CCCN3CC(=O)N(C)C)C2)nc1 (stereo not given),-98.2%
19,c1ccc(NC[C@@H]2CCC[C@@H]3CN(Cc4nccs4)C[C@@H]32)nc1,57.1%
20,O=C1[C@@H]2CCN(CC3CC3)C[C@@H]2OCCN1c1cccnc1,-73.4%
21,CCN1c2ccc(-c3cncn3CC(=O)NC(C)(C)C)cc2CC1C (stereo not given),73.2%
22,Fc1ccccc1C1(CNC2CCOC3(CCOCC3)C2)CCCC1 (stereo not given),76.3%
23,CN1CC(c2ccccc2)CC2(CCN(Cc3ncc[nH]3)CC2)C1 (stereo not given),82.5%
24,Cc1n[nH]cc1CNC1(c2ccc(F)cc2)CCCC1,83.4%
25,Cc1nn(C)c(C)c1CN1CCNCC1,-133.5%

# Reference: ChEMBL document CHEMBL4513216, “Probing the Open Global Health Chemical Diversity Library for Multistage-Active Starting Points for Next-Generation Antimalarials” (ACS Infect Dis, 2020)
